The text below walks through data of ChEMBL document CHEMBL4513146, “CO-ADD screening of Karazin Kharkiv National University (Ukraine) compounds”.

Results with a measured potency or affinity are listed apart.

One test concerns Klebsiella pneumoniae. Particulars: Concentration 32 ug.mL-1;; ASSAY_TEST Inhibition of Bacterial Growth; detection method Absorption (OD600); MEDIA CAMHB; plate type 384well; NBS; CORNING #3640; time 18 hr.
The next test concerns Candida albicans. Particulars: Concentration 32 ug.mL-1; ASSAY_TEST Inhibition of Fungal Growth; detection method Absorption (OD530).
For the next test, the system named is Cryptococcus neoformans. The note with it: Concentration 32 ug.mL-1; ASSAY_TEST Inhibition of Fungal Growth; detection method Resazurin; Absorption (OD600-OD570); plate type 384well; NBS; CORNING #3640. In general terms: The colour change of resazurin is a common sign of viable cells or microbes.

As usually defined, the Inhibition is the change of the read-out against control, counted positive when it falls.

Regarding `CCOc1ccc(C(=O)Cn2nc3n(Cc4ccccc4OC)c(=O)c4sccc4n3c2=O)cc1`, the Inhibition with Klebsiella pneumoniae is recorded as 8.36%; with Candida albicans it was 6.12%; in the test on Cryptococcus neoformans it was -29.81%.
In the same order, the values of `N#Cc1ccc(NC(=O)CSc2nnc3c4cc(-c5ccc(F)cc5)nn4ccn23)cc1` are 11.54%, 18.84% and -16.45%.
In the same order, the values of `O=C(Cn1nc2ccc(Sc3cccc(F)c3)nn2c1=O)Nc1cccc(C(F)(F)F)c1` are 3.15%, 0.5% and -9.77%.
In the same order, the values of `O=C(Cn1nc2c(N3CCSCC3)nc3ccccc3n2c1=O)Nc1ccc(Br)cc1` are 7.3%, 11.24% and -9.72%.
As for `COc1cccc(-n2ccn3c(SCC(=O)c4c[nH]c5ccccc45)nnc3c2=O)c1`, the Inhibition is recorded as 10.78% in the test on Klebsiella pneumoniae, 4.57% with Candida albicans and -9.55% in the test with Cryptococcus neoformans.
In the same order, the values of `CC(C)CCn1c(=O)c2ccc(C(=O)NC3CCCCC3)cc2n2c(=O)n(CC#N)nc12` are 4.36%, 4.75% and -17.66%.
On the same counts, the results for `COc1ccc(-c2cc3c4nnc(CCC(=O)NCc5ccc(OC)cc5OC)n4ccn3n2)cc1` are 15.27%, 2.37% and -17.34%.
In the same order, the values of `O=c1n(Cc2nc(-c3ccc4c(c3)OCO4)no2)nc2ccc(-c3ccccc3)nn12` are -1.48%, 6.34% and -13.29%.
As for `CCOc1ccccc1NC(=O)Cn1nc2c(Oc3ccccc3)nccn2c1=O`, the Inhibition in the test with Klebsiella pneumoniae is 5.91%; in the test on Candida albicans, 2.77%; in the test with Cryptococcus neoformans, -10.21%.
As for `CCc1ccccc1Sc1nccn2c(=O)n(CC(=O)Nc3ccc(C)cc3C)nc12`, the Inhibition in the test with Klebsiella pneumoniae is listed as 5.62%; in the test on Candida albicans, 1.23%; in the test with Cryptococcus neoformans it was -14.18%.
On the same counts, the results for `CCCCN(C)c1ccc2nnc(CCc3nc(-c4cc(OC)cc(OC)c4)no3)n2n1` are 6.4%, 9.61% and -5.17%.
With `COc1ccc(OC)c(NC(=O)Cn2nc3ccc(-c4ccc(C)cc4)nn3c2=O)c1`, the values for the Inhibition in the test on Klebsiella pneumoniae, with Candida albicans and in the test with Cryptococcus neoformans were 1.76%, 0.83% and -12.04%, respectively.
On the same counts, the results for `Cc1ccc(NC(=O)Cn2nc3ccc(SCc4ccc(Cl)cc4)nn3c2=O)cc1C` are 8.36%, 3.97% and -21.31%.
In the same order, the values of `COc1ccccc1Cn1c(=O)c2sccc2n2c(=O)n(Cc3ccc(Br)cc3)nc12` are 3.07%, -0.38% and -8.06%.
On the same counts, the results for `Cc1ccc(-n2ccn3c(SCC#N)nnc3c2=O)cc1C` are 10.69%, 1.05% and -5.76%.
Regarding `COc1ccc(-c2cc3c4nnc(CCC(=O)NCc5ccccc5Cl)n4ccn3n2)cc1`, the Inhibition is reported as 3.58% in the test on Klebsiella pneumoniae, 1.3% in the test on Candida albicans and -11.66% with Cryptococcus neoformans.
In the same order, the values of `CC(C)c1nnc2c(SCC(=O)Nc3ccc(Br)cc3F)nc3ccccc3n12` are 8.89%, 0.43% and -17.6%.
On the same counts, the results for `COc1cccc(-n2ccn3c(SCC(=O)Nc4ccc(Br)cc4)nnc3c2=O)c1` are -3.95%, 5.78% and -9.82%.
In the same order, the values of `CCOc1ccc(-n2ccn3c(=O)n(CC(=O)Nc4ccc(Br)cc4)nc3c2=O)cc1` are 8.93%, 2.12% and -3.26%.
Regarding `COc1ccc(CNC(=O)Cn2nc3c4cc(-c5ccc(OC)cc5)nn4ccn3c2=O)cc1`, the Inhibition with Klebsiella pneumoniae is 9.14%; with Candida albicans, -2.24%; with Cryptococcus neoformans it was -14.67%.
In the same order, the values of `Cc1ccccc1CN(c1ccc(C(C)C)cc1)S(=O)(=O)c1cccn2c(C)nnc12` are 8.89%, 4.49% and -10.58%.
On the same counts, the results for `COc1cc(NC(=O)CSc2nnc3c(=O)n(-c4cccc(F)c4)ccn23)cc(OC)c1` are 4.95%, 13.47% and -8.34%.
In the same order, the values of `O=c1c2nnc(-c3cccc([N+](=O)[O-])c3)n2ccn1-c1ccc(F)cc1` are 11.79%, 5.6% and -10.38%.
Turning to `COc1ccc(C(=O)CSc2nnc3c(=O)n(-c4ccc(F)cc4)ccn23)cc1OC`, the results for the Inhibition in the test on Klebsiella pneumoniae, in the test on Candida albicans and in the test with Cryptococcus neoformans were 11.15%, 4.19% and -8.42%, respectively.
In the same order, the values of `Cc1ccc(Oc2nc3ccccc3n3c(=O)n(CC(=O)Nc4ccc5c(c4)OCO5)nc23)cc1` are 4.57%, 10.98% and -25.85%.
On to `COC(=O)c1ccccc1NC(=O)Cn1nc2c(Oc3ccc(C)cc3)nccn2c1=O`, for which the Inhibition in the test with Klebsiella pneumoniae is 2.12%; with Candida albicans, -2.14%; with Cryptococcus neoformans it was -10.13%.
On the same counts, the results for `Cc1ccc(CNC(=O)CSc2nnc3c4cc(-c5ccc(F)cc5)nn4ccn23)cc1` are 11.62%, 2.7% and -29.65%.
In the same order, the values of `CCOc1ccc(-n2ccn3c(SCC#N)nnc3c2=O)cc1` are 5.38%, 1.02% and -3.42%.
In the same order, the values of `CCOC(=O)c1ccccc1NC(=O)Cn1nc2c(Oc3cccc(C)c3C)nccn2c1=O` are 7.42%, 0.56% and -7.85%.
Turning to `COC(=O)c1cccc(NC(=O)Cn2nc3c(SCc4ccc(Cl)cc4)nccn3c2=O)c1`, the Inhibition is on record as 6.22% in the test with Klebsiella pneumoniae, 27.78% in the test on Candida albicans and -15.7% in the test on Cryptococcus neoformans.
In the same order, the values of `COc1cccc(-n2ccn3c(SCC#N)nnc3c2=O)c1` are 2.74%, 3.51% and -7.4%.
In the same order, the values of `O=C(CSc1nnc2c(=O)n(-c3cccc(F)c3)ccn12)N1CCN(c2ccc(F)cc2)CC1` are 10.19%, 2.58% and -3.61%.
For the molecule `COc1ccc(NC(=O)CSc2nnc3c(=O)n(-c4ccccc4)ccn23)cc1OC`, the figures for the Inhibition with Klebsiella pneumoniae, with Candida albicans and in the test with Cryptococcus neoformans were 12.94%, 3.46% and -16.1%, respectively.
On the same counts, the results for `CCCc1nnc2c(=O)n(CC(=O)Nc3ccc(C(C)=O)cc3)c3ccccc3n12` are 3.81%, -1.78% and -9.17%.
In the same order, the values of `Cc1cc(C)cc(Nc2nc(C)cc3nn(CC(=O)Nc4ccc(C)c(F)c4)c(=O)n23)c1` are 19.17%, 3.06% and -10.1%.
In the same order, the values of `CCN(C(=O)Cn1nc2nc(Nc3ccc(F)cc3)ccn2c1=O)c1ccccc1` are 8.48%, 1.18% and -4.45%.
Turning to `Cc1oc(-c2cccc(Cl)c2)nc1CSc1nc2ccccc2n2c(C(C)C)nnc12`, the values for the Inhibition in the test with Klebsiella pneumoniae, in the test with Candida albicans and in the test with Cryptococcus neoformans were 8.12%, 1.38% and -17.47%, respectively.
In the same order, the values of `Cc1cccc(NC(=O)Cn2nc3c(Sc4ccccc4)nccn3c2=O)c1` are -4.33%, 0.01% and -4.87%.
As for `CCCCN(CC)c1ccc2nnc(CCc3nc(-c4ccc5c(c4)OCO5)no3)n2n1`, the Inhibition was 3.82% in the test with Klebsiella pneumoniae, 3.29% in the test with Candida albicans and -4.25% with Cryptococcus neoformans.
In the same order, the values of `Cc1ccc(NC(=O)Cn2nc3ccc(SC(C)(C)C)nn3c2=O)cc1Cl` are 12.42%, 1.72% and -28.11%.
In the same order, the values of `Cc1cc(C)cc(NC(=O)Cn2nc3c(Sc4cccc(C)c4)nc4ccccc4n3c2=O)c1` are 5.29%, 1.16% and -15.02%.
On the same counts, the results for `CCc1nnc2c(S(=O)(=O)N(Cc3cc(F)cc(F)c3)c3ccc(C)cc3)cccn12` are 20.07%, 3.29% and -8.74%.
Take `Cc1cc2nn(CC(=O)Nc3cccc(C)c3C)c(=O)n2c(Nc2ccc(C)c(F)c2)n1`: the Inhibition with Klebsiella pneumoniae is listed as 16.72%; in the test on Candida albicans, 5.25%; in the test with Cryptococcus neoformans, -5.98%.
Regarding `Cc1nnc2c(SCC(=O)N3CCN(c4ccccc4F)CC3)nc3ccccc3n12`, the Inhibition with Klebsiella pneumoniae was 10.03%; in the test on Candida albicans it was 8.32%; in the test on Cryptococcus neoformans, -3.27%.
`Cc1ccc(NC(=O)Cn2c(=O)c3nnc(C(C)C)n3c3ccccc32)cc1F`: the Inhibition was 13.19% in the test on Klebsiella pneumoniae, 0.6% with Candida albicans and -30.05% in the test on Cryptococcus neoformans.
Consider `COc1ccc(NC(=O)Cn2nc3c4cc(-c5ccc(C)cc5)nn4ccn3c2=O)cc1Cl`, for which the Inhibition with Klebsiella pneumoniae was -5.12%; in the test on Candida albicans it was 9.96%; with Cryptococcus neoformans, -15.26%.
`Cc1ccc(NC(=O)Cn2nc3c4cc(-c5ccc(Cl)cc5)nn4ccn3c2=O)cc1C`: the values for the Inhibition in the test with Klebsiella pneumoniae, in the test with Candida albicans and in the test with Cryptococcus neoformans were 9.71%, 6.69% and -22.86%, respectively.
On to `Cc1nnc2c(=O)n(CC(=O)Nc3cccc(F)c3)c3ccccc3n12`, for which the Inhibition is on record as 11.8% in the test on Klebsiella pneumoniae, 1.2% in the test with Candida albicans and -2.05% with Cryptococcus neoformans.
In the same order, the values of `Cc1cc2nn(CC(=O)NC3CCCCC3)c(=O)n2c(Nc2ccc(F)c(C)c2)n1` are 19.39%, 3.39% and -7.59%.
For `O=C(Cn1nc2n(Cc3ccc(F)cc3)c(=O)c3ccccc3n2c1=O)Nc1ccc2c(c1)OCO2`, the values for the Inhibition with Klebsiella pneumoniae, in the test on Candida albicans and in the test with Cryptococcus neoformans were 8.5%, 5.19% and -6.14%, respectively.
In the same order, the values of `CC(C)CCn1c(=O)c2sccc2n2c(=O)n(Cc3ccccc3Cl)nc12` are 16.14%, -1.94% and -23.98%.
On the same counts, the results for `CCc1ccccc1Sc1nccn2c(=O)n(CC(=O)Nc3ccc(OC)c(Cl)c3)nc12` are 5.33%, 13.19% and 0.67%.
In the case of `CCc1nnc2c(S(=O)(=O)N(Cc3ccccc3Cl)c3ccccc3)cccn12`, the Inhibition is 6.34% with Klebsiella pneumoniae, 3.28% in the test on Candida albicans and -4.36% in the test on Cryptococcus neoformans.
In the same order, the values of `CC(C)NC(=O)CSc1nnc2c(=O)n(Cc3ccc(F)cc3)ccn12` are 4.17%, 2.95% and -22.73%.
